# Reference: PubChem BioAssay (NCI)
# Compounds without any hit were thinned out: in the full panel of roughly 83,000, 20% have a hit.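 Testing used 96-well plates and a 48-hour single-concentration exposure. Example: -40 means 40% of the starting cells died.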 A number with no mark means an inactive call. Active and inactive are the calls of the source. Rule for the calls: active = growth percent below 10; inactive = the rest.
# What was measured:
# Assay in all cases: NCI-60 one-dose screen, 48 h (100 = growth as untreated, 0 = no growth, -100 = all killed)
# Settings in all cases: 10 µM unless noted
# T-47D breast = system: T-47D breast
# BT-549 breast = system: BT-549 breast
# MDA-MB-435 melanoma = system: MDA-MB-435 melanoma
# SW-620 colon = system: SW-620 colon
# MCF7 breast = system: MCF7 breast
# HCT-116 colon = system: HCT-116 colon
# HCC-2998 colon = system: HCC-2998 colon
# KM12 colon = system: KM12 colon
SMILES,growth (T-47D breast),growth (BT-549 breast),growth (MDA-MB-435 melanoma),growth (SW-620 colon),growth (MCF7 breast),growth (HCT-116 colon),growth (HCC-2998 colon),growth (KM12 colon)
CCc1cc2c(cc1Cl)nc1c(=O)[nH]c(=O)nc-1n2CCOCC(C)C,75.2%,94%,3.04% (active),70.2%,39.5%,37.9%,80.3%,74.3%
CC(=O)N1N=C(c2cc3ccccc3oc2=O)CC1c1cn(-c2ccccc2)nc1-c1ccc(C)cc1 (stereo not given),96.4%,117%,102%,98.8%,90.8%,92.1%,106%,98.6%
Cc1csc(/N=C(N)/N=C(\N)c2cccnc2)n1,85.5%,77.6%,6% (active),53.2%,82.1%,55.1%,90.2%,48.8%
CCN(CC)c1ccc(/C=N/NC(=O)c2ccc(S(N)(=O)=O)cc2)c(O)c1,30.4%,26.5%,31.1%,35%,6.43% (active),24.2%,37.3%,24.2%
COc1ccc([C@@H]2C(=O)N(c3cc(OC)c(OC)c(OC)c3)[C@H]2c2ccc(OC)c(O)c2)cc1,94.9%,-30.1% (active),-15.4% (active),24.2%,10.6%,6.47% (active),17%,10.7%
COc1cc2c3c(cc4c5c(ccc4c3c1OC)OCO5)N(CCN(C)C)C2=O,-5.03% (active),-6.3% (active),-18.5% (active),7.13% (active),0.153% (active),-12.2% (active),-45.3% (active),8.95% (active)
Cc1c(C(=O)/C=C/c2ccc(Cl)cc2)nnn1-c1ccc2oc(=O)ccc2c1,85.5%,109%,99.7%,97.7%,42.2%,88.5%,104%,99.8%
CC1(C)CC[C@]2(C(=O)NCCCCCCN(CCCN)CCCN)CC[C@]3(C)C(=CC[C@@H]4[C@@]5(C)CC[C@H](O)C(C)(C)[C@@H]5CC[C@]43C)[C@@H]2C1,98.6%,102%,105%,107%,93.4%,99.2%,103%,102%
Cn1cc(-c2nnc(N)nc2-c2c[nH]c3ccc(F)cc23)c2cc(Br)ccc21,29.4%,11.1%,3.84% (active),20.4%,12.3%,14.9%,53.6%,22.5%
CCCCCCNC(=O)Oc1ccc(/C(=C(/C)c2ccc(OC)cc2)c2ccc(OCCN3CCCCCC3)cc2)cc1,-19.1% (active),70.3%,24.1%,-41.4% (active),-30.3% (active),-86.6% (active),24.4%,16.7%
CS(=O)(=O)c1nccc(-c2c(-c3cccc(OCc4ccc(Cl)c(C(F)(F)F)c4)c3)nc3sccn23)n1,-45.6% (active),101%,103%,61.2%,-67.8% (active),70.4%,-50.1% (active),37%
COc1ccc2[nH]cc(-c3nn4cc(-c5ccncc5)nc4s3)c2c1,7.81% (active),74.8%,90.2%,66.3%,11.2%,52.8%,81.4%,64.1%
FC(F)(F)c1cc(Br)cc(-c2cc(-c3ccc4c(c3)OCCO4)[nH]n2)c1,66.4%,-3.55% (active),-12.3% (active),25.3%,11.4%,5.67% (active),29.1%,12.3%
O=C(CCCCCCNC(=O)C(O)(O)C(F)(F)F)Nc1ccc(Cl)cc1,10.5%,45.9%,11.6%,5.2% (active),17.3%,3.99% (active),25.6%,20.6%
COc1ccc2[nH]cc(/C=N/Nc3ccnc4cc(Cl)ccc34)c2c1,-53.6% (active),-91.8% (active),-90.8% (active),-71.8% (active),-69.1% (active),-50.5% (active),-89.4% (active),-78% (active)
CCOC(=O)C(=O)Nc1ccc2c(ccn2C(=O)c2cccc(F)c2)c1,99.1%,88.8%,100%,98.7%,89.6%,102%,103%,98.2%
CN1CCN(c2ccc(Nc3nc(NCCNS(=O)(=O)c4ccc(Cl)cc4)c4sccc4n3)cc2)CC1,84.3%,111%,95.4%,94.7%,83.2%,58.5%,108%,93.7%
CCOP(=O)(OCC)OC[C@]12CCC(C)(C)C[C@H]1C1=CC[C@@H]3[C@@]4(C)CC[C@H](OP(=O)(OCC)OCC)C(C)(C)[C@@H]4CC[C@@]3(C)[C@]1(C)CC2,26.2%,54.1%,62.1%,68.4%,28.1%,18.5%,73.1%,63.9%
CCCCCC[n+]1ccc(SCC(=O)n2ccc3ccccc32)c2ccccc21,59.1%,73.2%,101%,92.1%,75.6%,73.2%,92.8%,84.3%
COc1ccc(Cn2cc(C#N)c(N)c2C(C)=O)cc1,96.8%,114%,104%,111%,90.4%,108%,107%,98.7%
CNC(=O)c1cc(-n2ccc3cc(NC(=O)Nc4ccc(N5CCN(C)CC5)c(C(F)(F)F)c4)ccc32)ccn1,87.4%,95.1%,22.5%,21.5%,-23.9% (active),-17.4% (active),92.3%,30.5%
COc1ccc(C(C)=C(c2ccc(OCCN(C)C)cc2)c2ccc(OCCN(C)C)cc2)cc1,-60.6% (active),-27.3% (active),-75.7% (active),-65.8% (active),-67.6% (active),-81% (active),-69.4% (active),-8.05% (active)
CC(C)(C)Nc1nc2c(OCCc3ccccc3)cccn2c1-c1ccc([N+](=O)[O-])cc1,15.2%,95.8%,85.3%,77.6%,7.18% (active),49.7%,49.9%,36.8%
Cc1ccc(NC2=C(Cl)C(=O)c3nc(C)ccc3C2=O)c(C)c1,-46.1% (active),62.9%,-90% (active),-29.4% (active),-64.4% (active),-67.7% (active),64.6%,44.9%
NC1=NC2(CCCC2)N(c2ccc(S(=O)(=O)Nc3nccs3)cc2)C(N)=N1,103%,102%,107%,105%,97.6%,109%,109%,101%
O=C1CSC(c2cn(-c3ccccc3)nc2-c2ccc(Cl)cc2)N1c1ccccc1 (stereo not given),102%,109%,103%,120%,83.5%,95.4%,111%,102%
CCCCCN1C(=O)/C(=c2\sc3n(c2=O)C2C(NN=3)N(CC)C(=O)N2CC)c2cccc(C)c21 (stereo not given),44%,68%,-13.6% (active),43.5%,18.2%,32.3%,86%,26.6%
CNCCN(C)c1ccc(Nc2cc(NC3CC3)n3ncc(C#N)c3n2)cc1NC(C)=O,-16.2% (active),-54.7% (active),6.93% (active),-2.54% (active),-0.902% (active),-5.45% (active),10.2%,8.46% (active)
CC(O)c1cccc(/C(N)=N/C(N)=N/c2nc3ccccc3s2)c1 (stereo not given),83.6%,117%,98%,98.2%,90.5%,70.1%,118%,83.2%
O=c1c2ccccc2cc2n1CCN=C2c1ccccc1,91.7%,116%,104%,96%,94.7%,106%,109%,104%
